Source: PubChem BioAssay (Tox21)
Results filed as inconclusive are left out. Where a call stands in place of a potency, no number is given. Calls of active or inactive are those of the source. Calls come from the whole dose curve.
Potency is the fitted concentration of half-maximal effect.

These compounds were tested against Retinoic acid receptor RXR-alpha (Homo sapiens) (UniProt P19793) (assay: qHTS assay to identify small molecule agonists of the RXR signaling pathway (AID 1159527; note: nearly all actives have a fitted effect of over 35% in size)). Settings: HEK293T RXRa-UAS-bla, beta-lactamase ratio, 16 h; series mostly up to 76.8 µM.
Retinoic acid receptor RXR-alpha (Homo sapiens), sequence (P19793 whole entry, looked up): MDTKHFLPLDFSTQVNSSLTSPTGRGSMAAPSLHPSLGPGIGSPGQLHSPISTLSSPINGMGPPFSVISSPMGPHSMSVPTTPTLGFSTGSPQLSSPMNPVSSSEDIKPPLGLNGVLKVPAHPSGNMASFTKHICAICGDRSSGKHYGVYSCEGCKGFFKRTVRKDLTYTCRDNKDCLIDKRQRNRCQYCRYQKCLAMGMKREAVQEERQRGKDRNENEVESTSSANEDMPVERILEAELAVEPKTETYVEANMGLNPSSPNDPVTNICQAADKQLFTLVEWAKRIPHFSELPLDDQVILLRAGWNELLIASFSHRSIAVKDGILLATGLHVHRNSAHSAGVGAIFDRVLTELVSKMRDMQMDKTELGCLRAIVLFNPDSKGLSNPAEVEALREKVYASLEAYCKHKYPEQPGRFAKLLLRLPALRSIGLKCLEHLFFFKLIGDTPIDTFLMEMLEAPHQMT
Excerpt: U.S. Tox21 Program National Center for Advancing Translational Sciences [NCATS] NIH Chemical Genomics Center [NCGC] U.S. Environmental Protection Agency [EPA] National Institutes of Environmental Health Sciences [NIEHS] National Toxicology Program [NTP] U.S. Food and Drug Administration [FDA] Tox21 Assay Overview: The Retinoid X receptor (RXR), a nuclear hormone receptor expressed in liver, spleen, placenta, epidermis, central nervous system. These receptors are able to form homo and heterodimers with other nuclear receptors and due to this heterodimerizing ability, RXR functions as master regulators producing diverse physiological effects. Three subtypes of RXR exist; alpha, beta and gamma. Retinoid X receptor alpha (RXR-alpha) has potential roles in metabolic signaling pathways, skin alopecia, dermal cysts, cardiac development, insulin sensitization etc. Therefore screening environmental chemicals on RXR-alpha signaling can be used for the studies focused on such therapeutic applications. For quantification of RXR-alpha ligands signaling, GeneBLAzer RXR alpha-UAS-bla HEK 293T (Life Technologies, Carlsbad, CA) cells containing a beta-lactamase reporter-gene under control of Retinoid X receptor-alpha response element were used to screen Tox21 10K library.
Tox21 Assay Protocol Summary: RXR-alpha HEK 293T cells were dispensed at 2,000 cells/6 uL of assay medium containing 2% charcoal-stripped FBS using a Multidrop Combi (ThermoFisher Scientific, Waltham, MA) dispenser. The assay was performed in black wall/clear-bottom 1536-well plates (Greiner Bio-One North America Inc. Monroe, NC). 9-cis retinoic acid was used as a positive control in the agonist mode screen. After the assay plates were incubated at 37 C and 5% CO2 for 5 hr, 23 nL of compounds dissolved in DMSO, positive controls or DMSO only were transferred to the assay plate by a Pintool station (Kalypsys, San Diego, CA). The assay plates were incubated at 37 C and 5% CO2 for 16 hr. One uL of LiveBLAzer B/G FRET substrate (Life Technologies) was added using a Flying Reagent Dispenser (Aurora Discovery, San Diego, CA) and the plates were incubated at room temperature for 2 hr. Fluorescence intensity (405 nm excitation, 460/530 nm emission) was measured using an Envision plate reader (PerkinElmer, Shelton, CT).
In the case of `N#Cc1cc(NC(=O)C(=O)O)c(Cl)c(NC(=O)C(=O)O)c1`, the Potency is reported as “inactive”.
With `CCOC(=O)CC(C(C)=O)C(C)=O` the Potency was “inactive”.
For `N=C(N)S(=O)O`, the Potency was “inactive”.
`C=CC(=O)CC` was tested, and the Potency was “inactive”.
In the case of `Cc1ccc(OC(=O)CC(C)C)cc1`, the Potency is reported as “inactive”.
`CC12CCCC=C1C(=O)OC2=O` (stereo not given) was tested, and the Potency was “inactive”.
`C=CCCCCCCCCOC(C)=O` was tested, and the Potency was “inactive”.
With `CCOCCOCCOC(C)=O` the Potency was “inactive”.
For `C=CC(=O)OCC[N+](C)(C)C`, the Potency was “inactive”.
`CC(C)(C)C(=O)CCc1ccc(Cl)cc1` was tested, and the Potency was “inactive”.
In the case of `CCOC(=O)c1ccc(N(C)C)cc1`, the Potency is reported as “inactive”.
`O=C1Nc2ccccc2C1=O` was tested, and the Potency was “inactive”.
`CC(C)c1cc(C(C)C)cc(C(C)C)c1` was tested, and the Potency was 15.5 µM (active).
`CC(C)(C)NCC(O)COc1cccc2c1CCC(=O)N2` (stereo not given) was tested, and the Potency was “inactive”.
For `CC(C)C[P+](C)(CC(C)C)CC(C)C`, the Potency was “inactive”.
For `CCCCC(O)/C=C(C)/C=C/C=C/C(=O)N1CCCC1=O` (stereo not given), the Potency was “inactive”.
`Cc1cc2c(cc1CC(=O)c1sccc1S(=O)(=O)Nc1onc(C)c1Cl)OCO2` was tested, and the Potency was “inactive”.
In the case of `C=CCn1cc[n+](C)c1`, the Potency is reported as “inactive”.
In the case of `Nc1nc(Cl)cc(Cl)n1`, the Potency is reported as “inactive”.
`C=CCON/C(CCC)=C1\C(=O)CC(C)(C)C(C(=O)OC)=C1O` was tested, and the Potency was “inactive”.
`C[Si](C)(C)O[Si](O)(O)O` was tested, and the Potency was “inactive”.
`CCCC(=O)C(CC)Sc1ccoc1C` (stereo not given) was tested, and the Potency was “inactive”.
In the case of `CC(=O)O[C@@H]1CC2C3CCc4cc(OC(=O)c5ccccc5)ccc4C3CCC2(C)[C@H]1OC(C)=O` (stereo not given in full), the Potency is reported as “inactive”.
For `C[C@]12C=CC(=O)C=C1[C@@H](F)C[C@@H]1[C@@H]2[C@@H](O)C[C@@]2(C)[C@H]1CC[C@]2(O)C(=O)CO`, the Potency was “inactive”.
In the case of `NS(=O)(=O)c1cc2c(cc1C(F)(F)F)NCNS2(=O)=O`, the Potency is reported as “inactive”.
For `CC(C)(C)C(=O)CC(=O)C(C)(C)C`, the Potency was “inactive”.
With `CC/C=C/CCCCCCCCCCOC(C)=O` the Potency was “inactive”.
In the case of `CCCCCCCCCCCBr`, the Potency is reported as “inactive”.
In the case of `CC(C)OC(=O)C(C(=O)OC(C)C)=C1SC=CS1`, the Potency is reported as “inactive”.
For `CCCCN(CCCC)CCCCCCN(CCCC)CCCC`, the Potency was “inactive”.
`O=C(O)P(=O)(O)O` was tested, and the Potency was “inactive”.
In the case of `Cc1ccc(S(=O)(=O)NC(=O)NN2CC3CCCC3C2)cc1` (stereo not given), the Potency is reported as “inactive”.
`CC(=O)OC1CCC(C(C)(C)C)CC1` (stereo not given) was tested, and the Potency was “inactive”.
`C/C(Cl)=C/CCl` was tested, and the Potency was “inactive”.
With `CNCCc1ccccn1` the Potency was “inactive”.
In the case of `N#Cc1ccccc1C#N`, the Potency is reported as “inactive”.
For `CCCCCCCCS(=O)(=O)O`, the Potency was “inactive”.
In the case of `OCCC(F)(F)C(F)(F)C(F)(F)C(F)(F)C(F)(F)C(F)(F)F`, the Potency is reported as “inactive”.
For `COC(=O)/C=C(\C)CCC=C(C)C`, the Potency was “inactive”.
With `CC(CC(=O)Cl)CC(C)(C)C` (stereo not given) the Potency was “inactive”.
